In assay [1] the target is MAP/microtubule affinity-regulating kinase 3 (Homo sapiens) (UniProt P27448). The settings on record: at 1 µM.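 Also: reported values are averaged percent inhibition of MARK3.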
In assay [2] the target is T1, MAP/microtubule affinity-regulating kinase 4 (Homo sapiens) (UniProt Q96L34).
T1 sequence (whole entry): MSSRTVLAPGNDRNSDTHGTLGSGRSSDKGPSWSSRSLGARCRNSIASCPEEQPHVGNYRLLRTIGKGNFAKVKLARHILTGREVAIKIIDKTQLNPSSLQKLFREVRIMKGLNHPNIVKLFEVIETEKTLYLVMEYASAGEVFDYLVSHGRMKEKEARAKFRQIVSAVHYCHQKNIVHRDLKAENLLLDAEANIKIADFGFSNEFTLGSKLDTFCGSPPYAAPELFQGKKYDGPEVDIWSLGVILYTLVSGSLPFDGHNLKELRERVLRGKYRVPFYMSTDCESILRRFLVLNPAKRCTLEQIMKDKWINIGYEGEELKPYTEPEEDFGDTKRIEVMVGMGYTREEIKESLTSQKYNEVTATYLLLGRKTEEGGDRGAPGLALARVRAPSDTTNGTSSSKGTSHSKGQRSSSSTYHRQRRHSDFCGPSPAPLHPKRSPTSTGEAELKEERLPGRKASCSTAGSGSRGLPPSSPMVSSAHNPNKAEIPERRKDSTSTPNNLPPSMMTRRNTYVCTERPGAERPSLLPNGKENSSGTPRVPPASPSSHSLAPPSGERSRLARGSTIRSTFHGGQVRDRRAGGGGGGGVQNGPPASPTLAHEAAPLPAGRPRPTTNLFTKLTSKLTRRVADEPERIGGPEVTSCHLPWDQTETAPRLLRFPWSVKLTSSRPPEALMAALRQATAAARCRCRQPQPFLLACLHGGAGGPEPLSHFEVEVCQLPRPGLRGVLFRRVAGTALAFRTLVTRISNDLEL
The settings on record: at 0.1 µM.

Assay [3] concerns the target T1, MAP/microtubule affinity-regulating kinase 4 (Homo sapiens). The settings on record: at 1 µM.
Assay [4] deals with Maternal embryonic leucine zipper kinase (Homo sapiens) (UniProt Q14680). The settings on record: at 0.1 µM.
Assay [5] shares this target. The settings on record: at 1 µM.
For assay [6], the target named is MAP kinase-interacting serine/threonine-protein kinase 1 (Homo sapiens) (UniProt Q9BUB5). The settings on record: at 0.1 µM.
Assay [7] has the same target. The settings on record: at 1 µM.
Assay [8] has as its target MAP kinase-interacting serine/threonine-protein kinase 2 (Homo sapiens) (UniProt Q9HBH9). The conditions noted are these: at 0.1 µM.
For assay [9] the target is unchanged. The settings on record: at 1 µM.
Assay [10] concerns the target Serine/threonine-protein kinase MARK2 (Homo sapiens) (UniProt Q7KZI7). The settings on record: at 0.1 µM.
For assay [11] the target is unchanged. The settings on record: at 1 µM.
Assay [12] deals with PAS domain-containing serine/threonine-protein kinase (Homo sapiens) (UniProt Q96RG2). The conditions noted are these: at 0.1 µM.
The target is the same in assay [13]. The conditions noted are these: at 1 µM.
For assay [14], the target named is Phosphorylase b kinase gamma catalytic chain, skeletal muscle/heart isoform (Homo sapiens) (UniProt Q16816). The conditions noted are these: at 0.1 µM.
Assay [15] shares this target. The conditions noted are these: at 1 µM.
Assay [16] concerns the target T2, Phosphorylase b kinase gamma catalytic chain, liver/testis isoform (Homo sapiens) (UniProt P15735).
T2 sequence (whole entry): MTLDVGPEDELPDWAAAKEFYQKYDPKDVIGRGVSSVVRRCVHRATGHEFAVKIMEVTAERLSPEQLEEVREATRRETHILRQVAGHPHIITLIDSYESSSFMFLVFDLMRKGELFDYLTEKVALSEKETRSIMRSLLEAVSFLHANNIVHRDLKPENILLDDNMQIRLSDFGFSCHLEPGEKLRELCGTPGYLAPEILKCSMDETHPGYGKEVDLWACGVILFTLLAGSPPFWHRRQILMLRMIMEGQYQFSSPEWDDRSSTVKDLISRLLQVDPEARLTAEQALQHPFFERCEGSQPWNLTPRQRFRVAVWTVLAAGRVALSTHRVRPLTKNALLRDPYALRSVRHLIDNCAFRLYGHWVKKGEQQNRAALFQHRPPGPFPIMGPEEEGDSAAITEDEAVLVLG
The conditions noted are these: at 0.1 µM.

In assay [17] the target is T2, Phosphorylase b kinase gamma catalytic chain, liver/testis isoform (Homo sapiens). The settings on record: at 1 µM.
The target in assay [18] is Serine/threonine-protein kinase pim-1 (Homo sapiens) (UniProt P11309). The conditions noted are these: at 0.1 µM.
Assay [19] has the same target. The settings on record: at 1 µM.
The target in assay [20] is Serine/threonine-protein kinase pim-2 (Homo sapiens) (UniProt Q9P1W9). The conditions noted are these: at 0.1 µM.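 Also: reported value is the mean percent inhibition of PIM2, measured in the GSK PKIS kinase inhibitor set screen.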

The structures appear in SMILES notation.

Here are results for eight molecules from ChEMBL document CHEMBL1961873, “Compounds: GSK PKIS; Assays: Nanosyn kinase panel” (2012).

Chain of MAP/microtubule affinity-regulating kinase 3 (Homo sapiens) (P27448 whole entry, looked up): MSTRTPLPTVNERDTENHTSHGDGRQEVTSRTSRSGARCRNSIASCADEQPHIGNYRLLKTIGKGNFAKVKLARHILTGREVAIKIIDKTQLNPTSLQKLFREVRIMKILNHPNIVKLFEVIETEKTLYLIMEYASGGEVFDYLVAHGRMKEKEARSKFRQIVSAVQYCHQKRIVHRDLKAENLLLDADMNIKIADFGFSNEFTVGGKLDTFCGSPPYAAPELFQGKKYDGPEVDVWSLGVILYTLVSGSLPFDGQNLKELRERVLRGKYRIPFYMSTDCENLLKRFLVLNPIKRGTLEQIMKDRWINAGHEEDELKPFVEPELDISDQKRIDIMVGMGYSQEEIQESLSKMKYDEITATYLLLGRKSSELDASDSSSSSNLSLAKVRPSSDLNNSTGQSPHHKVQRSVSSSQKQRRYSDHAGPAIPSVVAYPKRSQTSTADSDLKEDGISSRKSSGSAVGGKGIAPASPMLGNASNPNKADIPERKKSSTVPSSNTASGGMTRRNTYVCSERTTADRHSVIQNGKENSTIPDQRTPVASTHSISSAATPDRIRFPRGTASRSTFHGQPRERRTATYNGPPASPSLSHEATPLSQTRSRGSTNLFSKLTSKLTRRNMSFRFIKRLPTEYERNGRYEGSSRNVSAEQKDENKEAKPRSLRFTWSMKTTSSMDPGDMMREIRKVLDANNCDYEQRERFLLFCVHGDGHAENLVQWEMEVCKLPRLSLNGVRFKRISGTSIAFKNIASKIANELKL
Chain of Phosphorylase b kinase gamma catalytic chain, skeletal muscle/heart isoform (Homo sapiens) (Q16816 whole entry, looked up, canonical isoform): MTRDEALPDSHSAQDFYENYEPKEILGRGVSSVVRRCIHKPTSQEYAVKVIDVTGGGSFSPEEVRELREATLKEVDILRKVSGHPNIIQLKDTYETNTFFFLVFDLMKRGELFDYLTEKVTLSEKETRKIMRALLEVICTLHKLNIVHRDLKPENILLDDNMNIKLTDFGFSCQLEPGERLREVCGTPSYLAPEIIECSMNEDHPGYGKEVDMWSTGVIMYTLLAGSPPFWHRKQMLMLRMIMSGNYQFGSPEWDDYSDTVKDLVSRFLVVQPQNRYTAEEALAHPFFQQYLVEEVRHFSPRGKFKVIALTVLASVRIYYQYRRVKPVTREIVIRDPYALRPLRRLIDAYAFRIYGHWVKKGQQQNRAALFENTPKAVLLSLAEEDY
Chain of Serine/threonine-protein kinase pim-1 (Homo sapiens) (P11309 whole entry, looked up): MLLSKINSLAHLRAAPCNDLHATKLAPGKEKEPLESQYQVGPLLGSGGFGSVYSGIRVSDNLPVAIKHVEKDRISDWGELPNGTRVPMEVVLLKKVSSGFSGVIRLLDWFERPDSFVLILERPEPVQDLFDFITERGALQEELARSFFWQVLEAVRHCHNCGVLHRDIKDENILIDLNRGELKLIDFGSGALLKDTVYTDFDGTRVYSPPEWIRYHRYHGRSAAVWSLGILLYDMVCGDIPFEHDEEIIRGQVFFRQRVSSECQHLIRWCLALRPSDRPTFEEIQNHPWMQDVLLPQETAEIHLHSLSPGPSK
Chain of Serine/threonine-protein kinase MARK2 (Homo sapiens) (Q7KZI7 whole entry): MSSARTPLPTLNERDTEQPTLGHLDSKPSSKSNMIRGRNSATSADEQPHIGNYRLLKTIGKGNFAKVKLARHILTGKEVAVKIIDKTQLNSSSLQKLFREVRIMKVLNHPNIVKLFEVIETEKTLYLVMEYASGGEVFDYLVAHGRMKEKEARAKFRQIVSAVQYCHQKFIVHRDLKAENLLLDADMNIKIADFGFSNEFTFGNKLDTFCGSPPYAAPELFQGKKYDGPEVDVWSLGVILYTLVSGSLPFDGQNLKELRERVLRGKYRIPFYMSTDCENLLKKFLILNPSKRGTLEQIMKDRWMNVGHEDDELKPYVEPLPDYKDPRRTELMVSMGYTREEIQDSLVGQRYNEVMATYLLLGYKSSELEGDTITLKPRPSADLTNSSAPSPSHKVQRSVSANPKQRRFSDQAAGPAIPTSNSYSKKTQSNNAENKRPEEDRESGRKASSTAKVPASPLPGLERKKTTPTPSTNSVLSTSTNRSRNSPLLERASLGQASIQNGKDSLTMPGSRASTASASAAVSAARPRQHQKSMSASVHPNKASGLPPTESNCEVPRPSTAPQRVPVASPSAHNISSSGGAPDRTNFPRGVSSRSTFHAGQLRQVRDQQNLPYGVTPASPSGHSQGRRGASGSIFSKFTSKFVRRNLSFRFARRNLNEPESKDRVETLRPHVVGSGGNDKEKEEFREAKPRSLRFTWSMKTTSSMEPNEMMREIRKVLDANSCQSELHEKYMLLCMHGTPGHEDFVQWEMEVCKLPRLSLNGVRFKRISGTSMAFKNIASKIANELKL
Chain of PAS domain-containing serine/threonine-protein kinase (Homo sapiens) (Q96RG2 whole entry, the tested form may be a part): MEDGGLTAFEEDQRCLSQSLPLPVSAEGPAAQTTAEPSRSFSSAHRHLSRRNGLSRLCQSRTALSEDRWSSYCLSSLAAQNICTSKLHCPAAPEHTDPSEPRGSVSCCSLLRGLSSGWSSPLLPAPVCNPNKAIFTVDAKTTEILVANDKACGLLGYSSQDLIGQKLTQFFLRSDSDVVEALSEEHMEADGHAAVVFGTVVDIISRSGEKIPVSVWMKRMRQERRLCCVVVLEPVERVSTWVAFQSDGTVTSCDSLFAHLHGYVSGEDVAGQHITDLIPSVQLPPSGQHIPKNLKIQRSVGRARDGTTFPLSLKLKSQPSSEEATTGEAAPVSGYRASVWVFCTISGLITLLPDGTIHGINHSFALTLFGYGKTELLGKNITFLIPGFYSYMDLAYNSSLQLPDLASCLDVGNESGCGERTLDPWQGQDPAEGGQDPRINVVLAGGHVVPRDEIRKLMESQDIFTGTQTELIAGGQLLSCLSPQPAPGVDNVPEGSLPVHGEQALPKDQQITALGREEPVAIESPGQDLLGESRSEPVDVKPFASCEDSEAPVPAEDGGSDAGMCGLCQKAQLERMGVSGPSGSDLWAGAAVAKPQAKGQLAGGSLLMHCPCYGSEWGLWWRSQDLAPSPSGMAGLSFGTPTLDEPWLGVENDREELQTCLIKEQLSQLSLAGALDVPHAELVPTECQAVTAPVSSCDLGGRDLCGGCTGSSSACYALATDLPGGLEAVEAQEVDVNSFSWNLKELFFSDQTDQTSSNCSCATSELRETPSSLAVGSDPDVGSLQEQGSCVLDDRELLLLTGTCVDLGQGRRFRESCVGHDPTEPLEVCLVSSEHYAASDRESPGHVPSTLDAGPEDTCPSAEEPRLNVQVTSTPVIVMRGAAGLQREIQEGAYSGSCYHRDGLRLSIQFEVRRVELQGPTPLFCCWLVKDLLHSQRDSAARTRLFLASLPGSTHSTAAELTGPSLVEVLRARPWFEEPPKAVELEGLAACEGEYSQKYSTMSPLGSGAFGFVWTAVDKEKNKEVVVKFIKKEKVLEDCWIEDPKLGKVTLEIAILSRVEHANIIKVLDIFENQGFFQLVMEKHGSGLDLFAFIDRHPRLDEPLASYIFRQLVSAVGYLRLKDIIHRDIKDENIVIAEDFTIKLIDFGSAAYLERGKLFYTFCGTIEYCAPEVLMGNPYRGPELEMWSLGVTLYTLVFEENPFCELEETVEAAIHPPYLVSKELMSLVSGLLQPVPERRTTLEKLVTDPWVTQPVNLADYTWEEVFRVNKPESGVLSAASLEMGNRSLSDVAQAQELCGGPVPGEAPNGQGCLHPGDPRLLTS
Chain of Serine/threonine-protein kinase pim-2 (Homo sapiens) (Q9P1W9 whole entry, looked up): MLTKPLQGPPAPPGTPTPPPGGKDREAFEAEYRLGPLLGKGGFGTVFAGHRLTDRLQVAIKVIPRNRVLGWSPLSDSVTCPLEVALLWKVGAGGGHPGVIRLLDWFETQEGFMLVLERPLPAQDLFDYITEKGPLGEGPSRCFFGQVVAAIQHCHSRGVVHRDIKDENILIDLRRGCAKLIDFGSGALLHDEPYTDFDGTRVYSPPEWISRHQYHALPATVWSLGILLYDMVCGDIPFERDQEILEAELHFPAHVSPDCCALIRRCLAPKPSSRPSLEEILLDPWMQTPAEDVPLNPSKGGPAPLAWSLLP
Chain of MAP kinase-interacting serine/threonine-protein kinase 1 (Homo sapiens) (Q9BUB5 whole entry, looked up): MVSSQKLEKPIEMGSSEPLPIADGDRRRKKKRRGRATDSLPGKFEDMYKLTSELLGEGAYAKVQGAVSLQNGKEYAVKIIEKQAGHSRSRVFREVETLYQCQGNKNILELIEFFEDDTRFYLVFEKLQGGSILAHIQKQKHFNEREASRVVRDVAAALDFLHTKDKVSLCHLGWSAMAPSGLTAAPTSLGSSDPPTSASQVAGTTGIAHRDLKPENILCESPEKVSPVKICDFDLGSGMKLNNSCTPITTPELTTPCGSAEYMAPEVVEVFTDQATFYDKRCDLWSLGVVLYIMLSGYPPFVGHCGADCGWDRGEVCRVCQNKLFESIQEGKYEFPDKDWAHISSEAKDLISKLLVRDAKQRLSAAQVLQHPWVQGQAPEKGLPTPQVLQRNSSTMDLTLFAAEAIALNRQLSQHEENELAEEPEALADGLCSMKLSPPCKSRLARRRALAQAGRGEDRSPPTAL
Chain of MAP kinase-interacting serine/threonine-protein kinase 2 (Homo sapiens) (Q9HBH9 whole entry, looked up): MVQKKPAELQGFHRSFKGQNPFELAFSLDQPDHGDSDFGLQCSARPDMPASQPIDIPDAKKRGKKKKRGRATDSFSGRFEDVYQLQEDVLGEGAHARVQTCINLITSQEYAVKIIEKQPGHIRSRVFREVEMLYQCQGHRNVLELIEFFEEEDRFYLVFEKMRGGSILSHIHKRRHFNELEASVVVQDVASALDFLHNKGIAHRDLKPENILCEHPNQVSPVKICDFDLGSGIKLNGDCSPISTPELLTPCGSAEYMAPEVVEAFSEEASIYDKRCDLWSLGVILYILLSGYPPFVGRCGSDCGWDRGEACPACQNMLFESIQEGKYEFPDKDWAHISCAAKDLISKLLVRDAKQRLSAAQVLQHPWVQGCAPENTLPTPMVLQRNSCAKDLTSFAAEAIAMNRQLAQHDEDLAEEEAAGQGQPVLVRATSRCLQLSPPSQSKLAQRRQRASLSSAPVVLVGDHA

By inhibition is commonly meant the drop in the measured response relative to a control, in per cent. In the case of `CS(=O)(=O)CCNCc1cc(-c2cc3c(Nc4ccc(OCc5cccc(F)c5)c(Cl)c4)ncnc3s2)cs1`, the inhibition in assay [1] was 3.64%; in assay [2], 1.63%; in assay [3] it was 1.6%; in assay [4] it was 5.46%; in [5] it was 10.5%; in [6] it was 2.78%. Besides, the inhibition in assay [7] was 7.91%; in [8], 1.16%; in assay [9], 7.96%; in assay [10], -0.51%; in [11] it was 0.65%; in assay [12] it was -1.66%. For the same molecule, the inhibition is -1.38% in [13]; 1.42% in assay [14]; 3.57% in assay [15]; 3.77% in [16]; 4.76% in assay [17]; 1.41% in assay [18]. Besides, the inhibition is 2.26% in assay [19] and -0.84% in assay [20].
As for `O=C(Nc1n[nH]c2cc(-c3ccccc3)ccc12)C1CC1`, the inhibition in assay [1] came to 9.09%; in assay [2] it was 2.2%; in assay [3] it was 5.77%; in assay [4] it was 5.64%; in [5] it was 3.69%; in [6], 6.55%. For the same molecule, the inhibition in [7] was found to be 31.4%; in assay [8] it was 3.14%; in assay [9], 10.2%; in assay [10], 1.54%; in assay [11], 3.6%; in assay [12], 0.21%. Besides, the inhibition in [13] was -1.15%; in assay [14], 8.27%; in assay [15], 7.18%; in [16], 5.27%; in assay [17], 4.5%; in [18], 1.3%. In addition, the inhibition in assay [19] is 0.46%; in assay [20] it was 0.26%.
Take `COC(=O)Nc1nc2ccc(Sc3ccc(NC(=O)Nc4cc(C(F)(F)F)ccc4F)cc3)cc2[nH]1`: the inhibition in assay [1] was 1.81%; in assay [2], -1.27%; in assay [3], -0.2%; in [4] it was -2.18%; in assay [5], -2.88%; in assay [6], -0.03%. Also, the inhibition was 4.58% in assay [7]; 0.6% in assay [8]; 1.48% in [9]; 0.92% in assay [10]; -0.67% in assay [11]; 1.15% in assay [12]. The inhibition in [13] was 2%; in assay [14] it was 8.5%; in [15], -0.17%; in assay [16], 1.59%; in assay [17], 0.05%; in assay [18], 33.7%. Besides, the inhibition in [19] is -0.09%; in assay [20], -0.3%.
For `CS(=O)(=O)CCNCc1ccc(-c2ccc3ncnc(Nc4ccc(OCc5ccccc5)c(Br)c4)c3c2)o1`, the inhibition is -0.13% in assay [1]; 2.98% in assay [2]; 2.37% in [3]; 5.3% in [4]; 5.37% in [5]; 2.72% in assay [6]. The inhibition in [7] was 6.16%; in [8], 2.36%; in assay [9] it was 7.73%; in assay [10], 0.23%; in assay [11] it was -0.56%; in assay [12], -0.29%. Moreover, the inhibition is 0.16% in assay [13]; 7% in [14]; 3.21% in assay [15]; 5.03% in assay [16]; 4.55% in [17]; -0.99% in assay [18]. In addition, the inhibition was -0.09% in [19] and -3.07% in assay [20].
As for `O=C1Nc2ccc(I)cc2C1=Cc1cc(Br)c(O)c(Br)c1`, the inhibition in assay [1] is 2.16%; in assay [2] it was 1.14%; in assay [3], 2.32%; in assay [4] it was 2.86%; in assay [5] it was 13.8%; in [6], 2.2%. The inhibition in assay [7] was 7.73%; in assay [8], 2.51%; in assay [9] it was 17.6%; in assay [10], -0.39%; in [11], 2.16%; in [12] it was -2.03%. Moreover, the inhibition is -1.55% in assay [13]; -0.98% in [14]; 3.92% in assay [15]; 4.05% in [16]; 4.75% in [17]; 2.05% in assay [18]. For the same molecule, the inhibition worked out at 11.4% in [19] and 0.13% in assay [20].
In the case of `COc1ccc2ncn(-c3cc(O[C@H](C)c4ccccc4Cl)c(C(N)=O)s3)c2c1`, the inhibition came out at 3.11% in assay [1]; 2.49% in assay [2]; 2.42% in assay [3]; 7.14% in assay [4]; 6.08% in [5]; 1.84% in [6]. Moreover, the inhibition is 2.25% in assay [7]; 0.29% in assay [8]; 2.7% in assay [9]; -0.63% in assay [10]; 0.49% in assay [11]; -0.21% in [12]. The inhibition is 0.54% in [13]; 5.98% in assay [14]; 7.62% in assay [15]; 6% in assay [16]; 5% in assay [17]; -0.74% in [18]. The inhibition in assay [19] is 3.29%; in [20], -3.96%.
With `CCc1ccc(Oc2nccc(-c3c(-c4ccc(F)cc4)ncn3C3CCNCC3)n2)cc1`, the inhibition in [1] was 7.86%; in [2], 2.89%; in assay [3] it was 4.67%; in assay [4] it was 6.32%; in assay [5] it was 5.64%; in [6], 2.17%. For the same molecule, the inhibition in assay [7] is 4.48%; in assay [8], 3.36%; in [9] it was 3.52%; in assay [10] it was 1.93%; in [11], 4.62%; in [12], -0.7%. The inhibition in assay [13] worked out at 0.69%; in assay [14], 1.39%; in assay [15], 2.98%; in assay [16] it was 5.05%; in assay [17], 5.44%; in assay [18], 2.14%. Moreover, the inhibition in [19] was determined as 1.74%; in [20], 0.08%.
Turning to `NC(=O)c1ccc(Oc2nccc(-c3c(-c4ccc(F)cc4)ncn3C3CCNCC3)n2)cc1`, the inhibition in assay [1] was 6.64%; in assay [2], 1.51%; in assay [3] it was 2.24%; in [4], 7.28%; in assay [5] it was 11.6%; in assay [6], 3.92%. Further, the inhibition in [7] was 4.27%; in [8] it was 3.56%; in assay [9], 4.79%; in assay [10], 2.73%; in assay [11], 4.02%; in assay [12], -1.25%. In addition, the inhibition in assay [13] was -0.29%; in assay [14], 3.06%; in [15], 5.58%; in assay [16], 5.89%; in assay [17] it was 5.72%; in assay [18], 0.9%. The inhibition in assay [19] is 1.7%; in [20], -0.5%.
